The target of experiment [1] is Cytochrome P450 2C9 (Homo sapiens) (UniProt P11712). Put plainly: Cytochrome P450 family 2 subfamily C member 9 (CYP2C9) small molecule antagonists: luciferase biochemical (cell-free) qHTS assay (AID 1645842; active means well fitted curve in the direction sought with a large enough effect in the repeat runs; an effect the other way counts as inactive or inconclusive; further: nearly all actives have a fitted effect of over 55% in size; further: potency means the concentration at half of the fitted maximal effect; on activity change, negative = inhibition: on the % scale 0 is the no-effect control and ±100 the full control effect). The procedure, abridged:
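P450-Glo CYP2C9 system: proluciferin substrate with enzyme in mix containing 0.4% BSA, 10 min at room temperature, then NADPH regeneration solution added and incubated 1 h at 37C. Detection reagent stopped reaction; luminescence read after 20 min as RLU.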

Experiment [2] in a line: Primary qHTS for inhibitors of nuclear receptor binding SET domain protein 2 (NSD2) in an isogenic RCH-ACV NSD2 p.E1099K mutant (9B) (AID 1645876). Further: nearly all actives have a fitted effect of over 70% in size. Further: potency means the concentration at half of the fitted maximal effect. A general note: qHTS replaces the single test concentration by a dilution series.
Experiment [3] in a line: Primary qHTS for inhibitors of nuclear receptor binding SET domain protein 2 (NSD2) in an RCH-ACV wild type WT cells (2C) (AID 1645877). Further: nearly all actives have a fitted effect of over 70% in size. Further: potency means the concentration at half of the fitted maximal effect.
In experiment [4] the target is Cytochrome P450 2D6 (Homo sapiens) (UniProt P10635). Put plainly: Cytochrome P450 family 2 subfamily D member 6 (CYP2D6) small molecule antagonists: luciferase biochemical (cell-free) qHTS assay (AID 1645840; active means well fitted curve in the direction sought with a large enough effect in the repeat runs; an effect the other way counts as inactive or inconclusive; further: nearly all actives have a fitted effect of over 55% in size; further: potency means the concentration at half of the fitted maximal effect; on activity change, negative = inhibition: on the % scale 0 is the no-effect control and ±100 the full control effect). Put shortly: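 P450-Glo CYP2D6 system: proluciferin substrate converted by enzyme to luciferin, read by luminescence proportional to activity. Enzyme-substrate mix with compound 10 min at room temperature, then NADPH regeneration 1 h before detection reagent.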
Chain of Cytochrome P450 2D6 (Homo sapiens) (P10635 whole entry, looked up): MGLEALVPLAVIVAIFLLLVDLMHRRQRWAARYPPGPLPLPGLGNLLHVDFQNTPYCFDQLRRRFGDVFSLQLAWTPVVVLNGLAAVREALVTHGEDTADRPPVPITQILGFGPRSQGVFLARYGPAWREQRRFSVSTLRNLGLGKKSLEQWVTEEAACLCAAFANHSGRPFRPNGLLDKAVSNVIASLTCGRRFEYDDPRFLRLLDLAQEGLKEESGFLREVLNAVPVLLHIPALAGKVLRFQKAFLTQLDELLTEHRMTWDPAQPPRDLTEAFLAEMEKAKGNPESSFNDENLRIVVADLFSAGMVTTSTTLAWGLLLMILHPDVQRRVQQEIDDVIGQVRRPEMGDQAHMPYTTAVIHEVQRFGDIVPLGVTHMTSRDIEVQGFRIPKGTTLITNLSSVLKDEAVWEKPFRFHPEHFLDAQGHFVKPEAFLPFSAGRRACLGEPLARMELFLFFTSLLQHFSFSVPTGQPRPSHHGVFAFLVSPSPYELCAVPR

The target of experiment [5] is Papain (Carica papaya) (UniProt P00784). Put plainly: Primary qHTS assay for inhibitors of the protease papain (AID 1645873).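 Further: papain turnover of Z-FR-AMC read as the AMC fluorescence gain over 10 min; on the % scale 0 is the no-effect control and ±100 the full control effect.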
Chain of Papain (Carica papaya) (P00784 whole entry, looked up): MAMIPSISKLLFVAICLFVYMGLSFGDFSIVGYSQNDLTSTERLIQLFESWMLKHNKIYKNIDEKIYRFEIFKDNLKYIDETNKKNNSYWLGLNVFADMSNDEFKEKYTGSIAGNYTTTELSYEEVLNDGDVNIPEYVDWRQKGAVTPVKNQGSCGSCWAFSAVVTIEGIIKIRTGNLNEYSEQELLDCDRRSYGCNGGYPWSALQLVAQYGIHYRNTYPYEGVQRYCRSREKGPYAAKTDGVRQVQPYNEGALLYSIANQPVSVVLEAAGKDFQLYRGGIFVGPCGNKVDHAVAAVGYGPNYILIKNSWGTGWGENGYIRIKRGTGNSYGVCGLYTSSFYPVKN
The target of experiment [6] is Catechol O-methyltransferase (Homo sapiens) (UniProt P21964). Put plainly: Confirmatory Screen for Target Class Profiling of Small Molecule Inhibitors of Methyltransferases (AID 1745852; calls by dose curve; on activity change, negative = inhibition: on the % scale 0 is the no-effect control and ±100 the full control effect). Conditions: MTase-Glo luminescence, SAH detection, recombinant enzyme; measured here: COMT max response; stronger effect = lower value.
Chain of Catechol O-methyltransferase (Homo sapiens) (P21964 whole entry, looked up): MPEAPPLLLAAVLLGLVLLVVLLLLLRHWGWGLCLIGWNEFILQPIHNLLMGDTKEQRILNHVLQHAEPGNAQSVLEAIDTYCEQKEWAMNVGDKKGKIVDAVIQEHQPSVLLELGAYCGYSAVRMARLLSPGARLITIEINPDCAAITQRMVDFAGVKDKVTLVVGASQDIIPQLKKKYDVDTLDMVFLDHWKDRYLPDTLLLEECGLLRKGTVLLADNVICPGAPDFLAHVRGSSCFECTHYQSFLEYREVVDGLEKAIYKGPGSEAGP
Experiment [7] has as its target Guanidinoacetate N-methyltransferase (Homo sapiens) (UniProt Q14353). Described as above. Conditions: MTase-Glo luminescence, SAH detection, recombinant enzyme; at 57.3 µM (top of the series).
The target of experiment [8] is Nicotinamide N-methyltransferase (Homo sapiens) (UniProt P40261). The description is as above. The settings on record: MTase-Glo luminescence, SAH detection, recombinant enzyme; measured here: NNMT max response; stronger effect = lower value.
Chain of Nicotinamide N-methyltransferase (Homo sapiens) (P40261 whole entry, looked up): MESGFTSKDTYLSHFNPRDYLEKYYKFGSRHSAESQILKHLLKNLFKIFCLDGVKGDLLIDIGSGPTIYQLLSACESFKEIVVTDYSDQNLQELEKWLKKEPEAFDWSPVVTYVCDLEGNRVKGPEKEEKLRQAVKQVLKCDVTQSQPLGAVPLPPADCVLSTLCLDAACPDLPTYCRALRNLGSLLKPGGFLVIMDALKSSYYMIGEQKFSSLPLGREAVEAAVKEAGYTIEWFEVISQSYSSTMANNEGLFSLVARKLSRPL
For experiment [9], the target named is Phenylethanolamine N-methyltransferase (Homo sapiens) (UniProt P11086). Described as above. Conditions: MTase-Glo luminescence, SAH detection, recombinant enzyme; measured here: PNMT max response; stronger effect = lower value.
Chain of Phenylethanolamine N-methyltransferase (Homo sapiens) (P11086 whole entry, looked up): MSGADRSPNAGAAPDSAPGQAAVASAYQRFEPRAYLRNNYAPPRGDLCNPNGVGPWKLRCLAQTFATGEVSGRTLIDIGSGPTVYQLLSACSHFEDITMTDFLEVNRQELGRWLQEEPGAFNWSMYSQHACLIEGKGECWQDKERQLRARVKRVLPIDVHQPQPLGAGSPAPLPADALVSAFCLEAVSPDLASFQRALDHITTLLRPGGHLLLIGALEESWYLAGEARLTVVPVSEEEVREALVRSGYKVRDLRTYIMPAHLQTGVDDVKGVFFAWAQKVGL
Experiment [10] has as its target N-terminal Xaa-Pro-Lys N-methyltransferase 1 (Homo sapiens) (UniProt Q9BV86). Put plainly: Confirmatory qHTS for Inhibitors of N-terminal methyltransferase 1 (NTMT1): MTaseGlo Assay (AID 1645874).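 Further: luminescence from SAH made as NTMT1 methylates SPKRIA peptide using SAM; 0% = DMSO control and -100% = no-enzyme control; nearly all actives have a fitted effect of over 65% in size.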 The procedure, abridged: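 MTase-Glo luminescence measured SAH formed by 125 nM NTMT1 from 100 uM SAM and 1 uM SPKRIA peptide over 30 min at room temperature, following 15 min compound preincubation. Percent inhibition against no-enzyme and DMSO controls gave 4-parameter Hill fits.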

Several values for one entry are separate records, joined by “and”; a condition that tells them apart may be missing. Identical values can stand only once. Results filed as inconclusive are left out. Activity calls are given as the source filed them. Unless noted, the call rests on the fitted dose curve; in most records, active means well fitted curve in the direction sought with a large enough effect; inconclusive means small, poorly fitted or top-dose-only effect, or another doubt; inactive means no such curve, though single readings can be large; an effect the other way counts as inactive or inconclusive.

Chain of Cytochrome P450 2C9 (Homo sapiens) (P11712 whole entry, looked up): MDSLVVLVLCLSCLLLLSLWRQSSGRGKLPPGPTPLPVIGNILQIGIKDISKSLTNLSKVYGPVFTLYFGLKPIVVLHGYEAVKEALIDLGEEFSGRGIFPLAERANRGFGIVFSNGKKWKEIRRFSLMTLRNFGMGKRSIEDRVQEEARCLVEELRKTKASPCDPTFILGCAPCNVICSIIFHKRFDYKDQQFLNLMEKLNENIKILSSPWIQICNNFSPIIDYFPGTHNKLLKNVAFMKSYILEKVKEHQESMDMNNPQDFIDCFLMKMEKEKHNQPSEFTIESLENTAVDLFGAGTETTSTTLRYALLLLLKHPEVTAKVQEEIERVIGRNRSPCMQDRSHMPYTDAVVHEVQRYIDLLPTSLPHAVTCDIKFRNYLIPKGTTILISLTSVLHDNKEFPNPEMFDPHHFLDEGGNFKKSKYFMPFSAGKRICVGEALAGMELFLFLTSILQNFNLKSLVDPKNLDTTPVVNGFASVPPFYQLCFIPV
Chain of N-terminal Xaa-Pro-Lys N-methyltransferase 1 (Homo sapiens) (Q9BV86 whole entry, looked up): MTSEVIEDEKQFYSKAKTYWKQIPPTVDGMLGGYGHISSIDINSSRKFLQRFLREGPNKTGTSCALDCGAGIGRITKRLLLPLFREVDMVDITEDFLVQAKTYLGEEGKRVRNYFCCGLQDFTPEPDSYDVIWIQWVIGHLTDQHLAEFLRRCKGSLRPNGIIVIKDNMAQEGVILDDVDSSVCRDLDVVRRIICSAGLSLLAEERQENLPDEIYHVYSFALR

Regarding `CSc1ccc(/C=C2/C(C)=C(CC(=O)O)c3cc(F)ccc32)cc1`, the Potency entry in experiment [1], in [2] and in experiment [3] was “inactive” throughout.
Regarding `CN1Cc2cc(C(=O)N3CCC(C4CCNCC4)CC3)ccc2NC(CC(=O)O)C1=O` (stereo not given), the Potency entry in [4], in [1], in [2] and in experiment [3] was “inactive” each time.
For the molecule `NC(=O)COCCN1CCN(C(c2ccccc2)c2ccc(Cl)cc2)CC1` (stereo not given), the Potency result in [4], in experiment [2] and in experiment [3] was “inactive” each time.
Regarding `OCc1c[nH]c2ccccc12`, the Potency in [4] is 25.2 µM (active); in experiment [1], 7.31 µM (active); in experiment [2], 24.3 µM (active); in experiment [3] it was 24.3 µM (active).
Regarding `C[C@@H](C1=C(CCN(C)C)Cc2ccccc21)c1ccccn1`, the Potency in experiment [4] is 11 µM (active). The Potency entry in experiment [2] is “inactive”.
Regarding `CN(C)c1cc2c(Nc3ccc4c(cnn4Cc4ccccc4)c3)ncnc2cn1`, the outcome in experiment [5] was “inactive”. Besides, the Potency in [2] is 23 µM (active). Moreover, the activity in experiment [6] is 5.63%; in [8] it was -16.7%; in experiment [9] it was -3.6%. For the same molecule, the activity change, negative = inhibition in [7] worked out at 6.38%.
On to `CCN(CC)CCOc1ccc(/C(=C(\Cl)c2ccccc2)c2ccccc2)cc1`, for which the Potency in experiment [4] is 1.38 µM (active); in [2], 15 µM (active) and 8.33 µM (active); in [3] it was 11.9 µM (active) and 5.25 µM (active).
On to `CN(C)CCOC1=Cc2ccccc2Sc2ccc(Cl)cc21`, for which the figures for the Potency in [4] and in experiment [3] were 1.1 µM (active) and 16.8 µM (active), respectively. In addition, the Potency result in experiment [1] was “inactive”.
Regarding `CC(=O)N[C@@H](CCC(N)=O)C(=O)O`, the Potency result in [4], in [1], in experiment [2] and in [3] was “inactive” each time.
Regarding `Cc1oc(=O)oc1COC(=O)[C@@H]1N2C(=O)[C@@H](NC(=O)[C@H](N)c3ccccc3)[C@H]2SC1(C)C`, the Potency entry in experiment [4], in experiment [1], in [2] and in experiment [3] was “inactive” each time.
As for `O=C(CCC1CCN(Cc2ccccc2)CC1)c1ccc2c(c1)NCCCC2`, in experiment [4], the Potency was 9.77 µM (active). The Potency result in experiment [1] was “inactive”.
Consider `O=C1NC2CCCCN2C12CCN(CCCN1c3ccccc3CCc3ccc(Cl)cc31)CC2` (stereo not given), for which the results for the Potency in [4], in experiment [2] and in [3] were 2.45 µM (active), 18.3 µM (active) and 21.1 µM (active), respectively. Also, the activity in experiment [6] is -2.76%; in experiment [8], -29.7%; in [9] it was -1.01%. Moreover, in experiment [7], the activity change, negative = inhibition stood at 1.64%.
Consider `CN1C(CSCC(F)(F)F)Nc2cc(Cl)c(S(N)(=O)=O)cc2S1(=O)=O` (stereo not given), for which the Potency result in experiment [4], in [1], in experiment [2] and in experiment [3] was “inactive” throughout.
`CN1CCCN=C1/C=C/c1cccs1`: the Potency result in experiment [10], in experiment [2] and in experiment [3] was “inactive” throughout.
Regarding `O=C(c1cc(O)c(O)c(O)c1)c1ccc(O)c(O)c1O`, the Potency result in experiment [1] is “inactive”. For the same molecule, the figures for the Potency in experiment [2] and in experiment [3] were 2.37 µM (active) and 13.3 µM (active), respectively.

The values above are taken from PubChem BioAssay (NCATS).
